SMILES strings stand for the structures. ± gives the standard deviation.

The first assay concerns RAW-Dual (murine macrophage reporter line). As to the kind of experiment: NF-kB reporter (SEAP) activity fold change vs agonist alone; higher = enhanced NF-kB activity. Particulars: modulator concentration 10 µM; agonist: CpG ODN 1826 0.5 ug/mL. Put shortly:
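Compound reached 10 μM final in each well by pin transfer, onto RAW-Dual murine macrophage reporter cells seeded at 50 000 per well in 384-well plates. After 1 hour at 37 °C, the cells were stimulated overnight with a PRR agonist. SEAP in the supernatant was read with QUANTI-Blue at 620 nm absorbance for NF-κB, and Lucia luciferase was read with QUANTI-Luc luminescence for IRF. Each signal was turned into fold change against the mean agonist-only control on the same plate, and two replicate plates were averaged with propagated errors.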
In the case of `Cc1cc(CCNC(=O)c2cc3ccccc3s2)nn1C`, the NF-kB reporter is 1.2 ± 0.12. Still for that read-out and setting: as for `Cc1c(C(=O)Nc2ccc(N3C[C@@H](C)O[C@@H](C)C3)nc2)cccc1-c1ccc(OC(F)(F)F)cc1`, the figure is 1.25 ± 0.17. On the same count and under the same terms, as for `COCCCN1C(=O)C(=Cc2ccc(-c3ccc(Cl)cc3Cl)o2)SC1=S`, the figure is 0.954 ± 0.054.

On to `CC(C)CN(CC(O)C(Cc1ccccc1)NC(=O)OC1COC2OCCC12)S(=O)(=O)c1ccc(N)cc1` (stereo not given) [Prestw-1802], for which the NF-kB reporter was 1.53 ± 0.34.

As to `CCn1c2ccccc2c2cc(CNCCc3ccccc3)ccc21`, the NF-kB reporter came out at 0.476 ± 0.041. The same measure, in the same setting: as for `O=C(OC1Cc2c(O)cc(O)cc2OC1c1cc(O)c(O)c(O)c1)c1cc(O)c(O)c(O)c1` (stereo not given), the figure is 0.321 ± 0.094. Same read-out and setting: the value for `CCc1sc2sncc2c1Br` was 0.199 ± 0.022; that for `COc1cccc(N2CCN(C3CCN(CC4CCOCC4)CC3)CC2)c1` was 0.75 ± 0.078; that for `CN1CCN(CCCN2c3ccccc3Sc3ccc(Cl)cc32)CC1.O=C(O)/C=C\C(=O)O.O=C(O)/C=C\C(=O)O` was 1.01 ± 0.049.

As for `Cc1ccc(OCC(=O)N2CCN(c3ccc(-n4cncn4)nn3)CC2)c(C(C)(C)C)c1`, the NF-kB reporter is 1.11 ± 0.13. Regarding `Cc1ccc(S(=O)(=O)n2c(C)nc3ccccc32)cc1`, the NF-kB reporter is 1.13 ± 0.22. Consider `CCCCNCCCCOc1ccc(C)cc1C(C)(C)C`, for which the NF-kB reporter was 0.441 ± 0.12. For `CCN(CC)CCOC(=O)c1ccc(N)cc1Cl.Cl`, the NF-kB reporter was determined as 1.06 ± 0.094. On the same count and under the same terms, as for `CC(=O)C(C(=O)Nc1ccc(F)cc1)C(c1ccc(Cl)cc1Cl)C(C#N)C#N` (stereo not given), the figure is 0.894 ± 0.054; as for `O=C(CCc1ccc(O)cc1)c1c(O)cc(O)cc1O`, 1.06 ± 0.2; as for `Nc1nc(Cl)nc2c1ncn2[C@@H]1O[C@H](CO)[C@@H](O)[C@@H]1F`, 2.13 ± 0.16. Turning to `CCC(C)(C)C(=O)OC1CC(C)C=C2C=CC(C)C(CCC3CC(O)CC(=O)O3)C21` (stereo not given), the NF-kB reporter was 1.65 ± 0.13. Still for that read-out and setting: the value for `O=C(CC1CCCCN1S(=O)(=O)c1ccccc1)NCCC1=CCCCC1` (stereo not given) was 0.994 ± 0.13; that for `C#Cc1cccc(Nc2ncnc3cc(OC)c(OCCCCCCC(=O)NO)cc23)c1` was 1.12 ± 0.058. Still for that read-out and setting: the value for `C=C1C(=O)O[C@@H]2[C@H]3O[C@]3(C)CC/C=C(\C)CC[C@@H]12` [Prestw-550] was 0.314 ± 0.019.

The assay is the same for the next values; noted with them: modulator concentration 10 µM; agonist: LPS 0.1 ug/mL.
For the compound `O=S1(=O)Nc2c(ccc3cccnc23)-c2ccccc21`, the NF-kB reporter amounted to 1.38 ± 0.1.

On to `O=C(NCCCCNC(=O)c1cncc(Br)c1)c1cncc(Br)c1`, for which the NF-kB reporter turned out to be 0.973 ± 0.095. On the same count and under the same terms, as for `Nc1ncnc2c1nc(S)n2C1OC(CO)C(O)C1O` (stereo not given), the figure is 0.9 ± 0.082.

For the compound `Cn1nc(CNC(=O)c2cccc3ccccc23)cc1C1CC1`, the NF-kB reporter came to 0.852 ± 0.065. The same measure, in the same setting: as for `CC1(C)[C@H](C(=O)O)N2C(=O)C[C@H]2S1(=O)=O`, the figure is 1.05 ± 0.079.

As to `O=C(Cn1cnc(-c2ccc(Cl)cc2)cc1=O)N1CCOCC1`, the NF-kB reporter stood at 0.924 ± 0.047.

As for `Cl.N=C1CCCN1Cc1[nH]c(=O)[nH]c(=O)c1Cl`, the NF-kB reporter was found to be 0.379 ± 0.037. The same measure, in the same setting: as for `Cl.N=c1ccn2c(n1)OC1C(O)C(CO)OC12` (stereo not given), the figure is 1.17 ± 0.17; as for `COC1(c2ccc(Cl)cc2)OC(=O)c2ccccc21` (stereo not given), 0.974 ± 0.052; as for `O=c1oc2c3c4c(cc2cc1-c1nnc(-c2ccccc2)o1)CCCN4CCC3`, 1.04 ± 0.1. Same read-out and setting: the value for `c1ccc(-c2cc3c4cccn4ccn3c2)cc1` was 0.87 ± 0.068. Same read-out and setting: as for `CC1(C)CCC2(C(=O)O)CCC3(C)C(=CCC4C5(C)CCC(O)C(C)(C)C5CCC43C)C2C1` (stereo not given), the figure is 1.12 ± 0.088. With `COc1ccc(C(O)CN2CCN(c3cccc(C)c3C)CC2)cc1OC` (stereo not given), the NF-kB reporter came to 0.928 ± 0.095. Same read-out and setting: the value for `N#CC[C@H](C1CCCC1)n1cc(-c2ncnc3[nH]ccc23)cn1` was 0.341 ± 0.017; that for `CN(C)C(CNC(=O)NCc1ccc(Cl)cc1)c1ccc2c(c1)CCO2` (stereo not given) was 1.17 ± 0.091; that for `Oc1ccc(C=NCc2ccccc2)cc1` was 1.08 ± 0.079. Same read-out and setting: the value for `COc1ccc(NC(=O)CCn2nc(C)nc2C)cc1` was 1.07 ± 0.085.

For `Nc1ncnc2c1ncn2[C@@H]1O[C@H](CO)[C@@H](O)[C@H]1O`, the NF-kB reporter is 1.13 ± 0.079. The same measure, in the same setting: as for `CC1(C)CC(=O)c2c(nc3ccc(Br)cc3c2N)C1.Cl`, the figure is 1.08 ± 0.067; as for `Cc1ccc(C(=O)NC(Oc2ccc3ccccc3c2)C(Br)(Br)Br)cc1` (stereo not given), 1.02 ± 0.092. Same read-out and setting: the value for `Cc1cc(CCNC(=O)c2cc3ccccc3s2)nn1C` was 1.07 ± 0.082. For the compound `Cc1c(C(=O)Nc2ccc(N3C[C@@H](C)O[C@@H](C)C3)nc2)cccc1-c1ccc(OC(F)(F)F)cc1`, the NF-kB reporter worked out at 1.13 ± 0.2. Still for that read-out and setting: as for `COCCCN1C(=O)C(=Cc2ccc(-c3ccc(Cl)cc3Cl)o2)SC1=S`, the figure is 1.01 ± 0.082; as for `CC(C)CN(CC(O)C(Cc1ccccc1)NC(=O)OC1COC2OCCC12)S(=O)(=O)c1ccc(N)cc1` (stereo not given) [Prestw-1802], 1.52 ± 0.14. On the same count and under the same terms, as for `CCn1c2ccccc2c2cc(CNCCc3ccccc3)ccc21`, the figure is 0.534 ± 0.035; as for `O=C(OC1Cc2c(O)cc(O)cc2OC1c1cc(O)c(O)c(O)c1)c1cc(O)c(O)c(O)c1` (stereo not given), 1.04 ± 0.083. On the same count and under the same terms, the value for `CCc1sc2sncc2c1Br` was 0.817 ± 0.06; that for `COc1cccc(N2CCN(C3CCN(CC4CCOCC4)CC3)CC2)c1` was 1.03 ± 0.11. Consider `CN1CCN(CCCN2c3ccccc3Sc3ccc(Cl)cc32)CC1.O=C(O)/C=C\C(=O)O.O=C(O)/C=C\C(=O)O`, for which the NF-kB reporter is 1.14 ± 0.098. The same measure, in the same setting: the value for `Cc1ccc(OCC(=O)N2CCN(c3ccc(-n4cncn4)nn3)CC2)c(C(C)(C)C)c1` was 0.971 ± 0.085; that for `Cc1ccc(S(=O)(=O)n2c(C)nc3ccccc32)cc1` was 1 ± 0.18; that for `CCCCNCCCCOc1ccc(C)cc1C(C)(C)C` was 0.167 ± 0.036. On to `CCN(CC)CCOC(=O)c1ccc(N)cc1Cl.Cl`, for which the NF-kB reporter was 0.971 ± 0.048. Take `CC(=O)C(C(=O)Nc1ccc(F)cc1)C(c1ccc(Cl)cc1Cl)C(C#N)C#N` (stereo not given): the NF-kB reporter worked out at 0.93 ± 0.057. The same measure, in the same setting: the value for `O=C(CCc1ccc(O)cc1)c1c(O)cc(O)cc1O` was 1.07 ± 0.085. Still for that read-out and setting: the value for `Nc1nc(Cl)nc2c1ncn2[C@@H]1O[C@H](CO)[C@@H](O)[C@@H]1F` was 1.41 ± 0.13; that for `CCC(C)(C)C(=O)OC1CC(C)C=C2C=CC(C)C(CCC3CC(O)CC(=O)O3)C21` (stereo not given) was 1.56 ± 0.11; that for `O=C(CC1CCCCN1S(=O)(=O)c1ccccc1)NCCC1=CCCCC1` (stereo not given) was 1.21 ± 0.095. The same measure, in the same setting: the value for `C#Cc1cccc(Nc2ncnc3cc(OC)c(OCCCCCCC(=O)NO)cc23)c1` was 1.45 ± 0.11.

For `C=C1C(=O)O[C@@H]2[C@H]3O[C@]3(C)CC/C=C(\C)CC[C@@H]12` [Prestw-550], the NF-kB reporter was 0.312 ± 0.036.
